Common to all, as to assay: DAPPL (digital affinity profiling via proximity ligation, sequencing); 10 mM Tris-HCl pH 7.5, 50 mM NaCl, 1 mM DTT, 4% glycerol, room temperature, 30 min; GST-TFs on glutathione beads, 16-mer random dsDNA library, 0.1% formaldehyde crosslink after washing; high values mean tight binding
The target of experiment [1] is ELF1 (Homo sapiens, UniProt P32519 1-619). The settings on record: protein: recombinant; tags: N-terminal GST; dsDNA, one strand shown. The procedure, abridged: (§1)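 A tag-only sample was pooled with DNA-barcoded human transcription factors that had been expressed in yeast as GST fusions and captured on glutathione beads. The pools were incubated for 30 min at room temperature with 200 nmole of a random double-stranded 16-mer DNA library in Tris/NaCl/DTT/glycerol buffer, then washed, crosslinked with 0.1% formaldehyde, proximity-ligated (BsaI/T4 ligase, 1 h, 37 °C), PCR-amplified and sequenced on an Illumina NextSeq500. Binding signal is each hexamer's read frequency for a factor divided by its frequency for the tag-only sample.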
Sequence of ELF1 (P32519 whole entry, the tested form may be a part): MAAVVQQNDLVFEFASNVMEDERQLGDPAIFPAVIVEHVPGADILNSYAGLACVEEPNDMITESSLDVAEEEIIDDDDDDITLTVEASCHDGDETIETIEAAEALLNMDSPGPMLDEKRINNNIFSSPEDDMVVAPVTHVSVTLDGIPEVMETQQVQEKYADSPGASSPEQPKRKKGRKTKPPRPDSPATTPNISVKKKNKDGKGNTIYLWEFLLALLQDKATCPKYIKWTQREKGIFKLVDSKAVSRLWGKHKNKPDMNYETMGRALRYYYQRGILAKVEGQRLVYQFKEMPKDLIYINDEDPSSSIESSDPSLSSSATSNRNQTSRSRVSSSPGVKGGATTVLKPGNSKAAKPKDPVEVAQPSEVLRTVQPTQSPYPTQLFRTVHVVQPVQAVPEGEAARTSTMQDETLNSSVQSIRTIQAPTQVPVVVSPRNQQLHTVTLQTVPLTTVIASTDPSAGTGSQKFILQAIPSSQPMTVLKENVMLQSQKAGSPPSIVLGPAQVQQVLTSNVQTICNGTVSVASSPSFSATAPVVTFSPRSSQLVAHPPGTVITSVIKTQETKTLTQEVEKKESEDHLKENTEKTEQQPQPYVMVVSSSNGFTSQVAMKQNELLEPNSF

Experiment [2] has as its target T1, ELK3 (Homo sapiens, UniProt P41970 1-407).
T1 sequence: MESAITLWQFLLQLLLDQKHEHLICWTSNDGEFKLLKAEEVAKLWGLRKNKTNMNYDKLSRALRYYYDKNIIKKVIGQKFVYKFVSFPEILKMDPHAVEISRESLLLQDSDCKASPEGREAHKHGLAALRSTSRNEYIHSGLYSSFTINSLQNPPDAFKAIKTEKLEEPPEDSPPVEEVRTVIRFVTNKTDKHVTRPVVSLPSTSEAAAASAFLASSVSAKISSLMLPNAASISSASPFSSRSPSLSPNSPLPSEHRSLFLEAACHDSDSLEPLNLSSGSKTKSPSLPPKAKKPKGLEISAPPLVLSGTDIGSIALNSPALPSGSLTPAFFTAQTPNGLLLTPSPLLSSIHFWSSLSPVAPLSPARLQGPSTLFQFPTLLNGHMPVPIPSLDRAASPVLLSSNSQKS
The conditions noted are these: protein: recombinant; tags: N-terminal GST; dsDNA, one strand shown. The procedure, abridged: as §1

Experiment [3] has as its target HSF1 (Homo sapiens, UniProt Q00613 1-529). The settings on record: protein: recombinant; tags: N-terminal GST; chain copies: 3; dsDNA, one strand shown. The method, boiled down: as §1
For experiment [4], the target named is T2, ELK4 (Homo sapiens, UniProt P28324-2 1-405).
T2 sequence: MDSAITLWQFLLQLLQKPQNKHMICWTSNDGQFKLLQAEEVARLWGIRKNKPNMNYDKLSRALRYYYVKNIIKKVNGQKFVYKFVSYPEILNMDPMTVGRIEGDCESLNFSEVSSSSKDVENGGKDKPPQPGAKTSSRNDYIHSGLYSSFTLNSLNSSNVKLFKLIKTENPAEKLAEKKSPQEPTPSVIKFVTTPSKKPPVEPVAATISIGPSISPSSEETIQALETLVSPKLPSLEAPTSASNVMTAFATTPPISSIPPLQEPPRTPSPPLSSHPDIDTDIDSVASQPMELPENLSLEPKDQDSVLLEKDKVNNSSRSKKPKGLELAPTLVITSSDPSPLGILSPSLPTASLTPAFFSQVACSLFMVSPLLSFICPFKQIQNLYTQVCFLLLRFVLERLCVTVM
The settings on record: protein: recombinant; tags: N-terminal GST; dsDNA, one strand shown. The procedure, abridged:
as §1

Experiment [5] deals with T3, ELF3 (Homo sapiens, UniProt P78545 1-371).
T3 sequence: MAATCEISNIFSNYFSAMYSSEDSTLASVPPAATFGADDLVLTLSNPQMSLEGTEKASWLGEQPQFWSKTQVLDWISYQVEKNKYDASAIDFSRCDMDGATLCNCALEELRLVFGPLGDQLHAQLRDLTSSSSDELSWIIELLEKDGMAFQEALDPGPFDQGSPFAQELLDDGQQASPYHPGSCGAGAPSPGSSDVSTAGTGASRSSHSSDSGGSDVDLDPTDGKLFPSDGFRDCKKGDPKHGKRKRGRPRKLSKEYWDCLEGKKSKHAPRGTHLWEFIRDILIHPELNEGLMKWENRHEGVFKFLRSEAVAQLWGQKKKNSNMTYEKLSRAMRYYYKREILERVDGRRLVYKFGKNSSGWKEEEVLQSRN
The conditions noted are these: protein: recombinant; tags: N-terminal GST; dsDNA, one strand shown. The method, boiled down: as §1

Experiment [6] concerns the target CRX (Homo sapiens, UniProt O43186 1-299). The settings on record: protein: recombinant; tags: N-terminal GST; dsDNA, one strand shown. The procedure, abridged:
as §1

Experiment [7] concerns the target T4, ERF (Homo sapiens, UniProt P50548 1-548).
T4 sequence: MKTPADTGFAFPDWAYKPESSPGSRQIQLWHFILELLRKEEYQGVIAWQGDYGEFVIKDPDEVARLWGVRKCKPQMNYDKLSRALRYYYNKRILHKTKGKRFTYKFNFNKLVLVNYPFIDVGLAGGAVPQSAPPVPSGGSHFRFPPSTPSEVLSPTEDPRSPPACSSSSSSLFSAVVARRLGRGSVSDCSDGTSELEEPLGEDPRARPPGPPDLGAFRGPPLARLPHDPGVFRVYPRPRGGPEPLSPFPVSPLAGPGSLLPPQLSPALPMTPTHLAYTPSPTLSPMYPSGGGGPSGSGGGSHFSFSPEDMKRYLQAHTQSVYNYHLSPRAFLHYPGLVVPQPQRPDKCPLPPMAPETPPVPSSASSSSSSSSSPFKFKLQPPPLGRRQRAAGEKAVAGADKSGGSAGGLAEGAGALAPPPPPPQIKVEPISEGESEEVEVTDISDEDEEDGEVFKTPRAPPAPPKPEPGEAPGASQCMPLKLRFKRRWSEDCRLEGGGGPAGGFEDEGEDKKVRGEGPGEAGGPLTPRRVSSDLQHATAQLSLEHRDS
The settings on record: protein: recombinant; tags: N-terminal GST; dsDNA, one strand shown. The procedure, abridged: as §1

Experiment [8] deals with T5, ETV3L (Homo sapiens, UniProt Q6ZN32 1-361).
T5 sequence: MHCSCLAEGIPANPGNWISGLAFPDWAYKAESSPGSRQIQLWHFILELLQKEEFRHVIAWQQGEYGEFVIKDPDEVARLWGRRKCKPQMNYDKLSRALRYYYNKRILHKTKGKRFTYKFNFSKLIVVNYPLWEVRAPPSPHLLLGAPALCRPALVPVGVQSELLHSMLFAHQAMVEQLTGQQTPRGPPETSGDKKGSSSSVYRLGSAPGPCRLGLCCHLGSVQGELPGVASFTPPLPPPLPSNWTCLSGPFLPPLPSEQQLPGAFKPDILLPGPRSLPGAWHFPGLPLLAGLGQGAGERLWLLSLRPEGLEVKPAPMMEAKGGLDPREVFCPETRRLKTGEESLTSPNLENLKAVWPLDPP
The settings on record: protein: recombinant; tags: N-terminal GST; dsDNA, one strand shown. The procedure, abridged:
as §1

Experiment [9] has as its target T6, ETV7 (Homo sapiens, UniProt Q9Y603 1-341).
T6 sequence: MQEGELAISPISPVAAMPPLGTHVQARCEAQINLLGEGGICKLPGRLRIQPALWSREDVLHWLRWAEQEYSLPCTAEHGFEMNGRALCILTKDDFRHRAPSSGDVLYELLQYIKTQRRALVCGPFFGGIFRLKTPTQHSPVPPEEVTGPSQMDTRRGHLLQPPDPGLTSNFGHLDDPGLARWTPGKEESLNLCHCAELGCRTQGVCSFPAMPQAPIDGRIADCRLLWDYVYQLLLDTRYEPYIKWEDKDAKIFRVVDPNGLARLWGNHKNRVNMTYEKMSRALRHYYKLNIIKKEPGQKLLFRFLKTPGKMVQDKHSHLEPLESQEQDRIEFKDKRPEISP
The conditions noted are these: protein: recombinant; tags: N-terminal GST; dsDNA, one strand shown. The method, boiled down:
as §1

Experiment [10] deals with T7, GABPA (Homo sapiens, UniProt Q06546 1-454).
T7 sequence: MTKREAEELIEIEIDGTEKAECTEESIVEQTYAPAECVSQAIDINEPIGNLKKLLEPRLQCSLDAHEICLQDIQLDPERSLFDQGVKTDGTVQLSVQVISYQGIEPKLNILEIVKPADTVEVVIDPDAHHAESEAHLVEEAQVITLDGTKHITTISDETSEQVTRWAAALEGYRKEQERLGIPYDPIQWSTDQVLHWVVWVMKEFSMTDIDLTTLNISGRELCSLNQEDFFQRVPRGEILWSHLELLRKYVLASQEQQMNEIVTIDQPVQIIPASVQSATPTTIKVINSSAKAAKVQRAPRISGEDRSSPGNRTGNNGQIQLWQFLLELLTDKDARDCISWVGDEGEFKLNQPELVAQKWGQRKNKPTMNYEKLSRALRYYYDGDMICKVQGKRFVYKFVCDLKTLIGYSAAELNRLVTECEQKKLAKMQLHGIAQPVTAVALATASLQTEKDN
The settings on record: protein: recombinant; tags: N-terminal GST; dsDNA, one strand shown. The method, boiled down:
as §1

The target of experiment [11] is T8, EHF (Homo sapiens, UniProt Q9NZC4 1-300).
T8 sequence: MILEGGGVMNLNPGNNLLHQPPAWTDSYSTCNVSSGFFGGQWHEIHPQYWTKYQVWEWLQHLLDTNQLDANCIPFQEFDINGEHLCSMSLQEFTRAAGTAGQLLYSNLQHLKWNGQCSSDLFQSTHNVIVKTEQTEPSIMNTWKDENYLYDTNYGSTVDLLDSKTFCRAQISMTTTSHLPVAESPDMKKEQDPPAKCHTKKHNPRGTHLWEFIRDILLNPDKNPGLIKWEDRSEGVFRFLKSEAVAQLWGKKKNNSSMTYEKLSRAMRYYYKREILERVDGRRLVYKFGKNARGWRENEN
The conditions noted are these: protein: recombinant; tags: N-terminal GST; dsDNA, one strand shown. The procedure, abridged: as §1

For experiment [12], the target named is SPI1 (Homo sapiens, UniProt P17947 1-270). The settings on record: protein: recombinant; tags: N-terminal GST; dsDNA, one strand shown. The method, boiled down:
as §1

Experiment [13] has as its target T9, FEV (Homo sapiens, UniProt Q99581 1-238).
T9 sequence: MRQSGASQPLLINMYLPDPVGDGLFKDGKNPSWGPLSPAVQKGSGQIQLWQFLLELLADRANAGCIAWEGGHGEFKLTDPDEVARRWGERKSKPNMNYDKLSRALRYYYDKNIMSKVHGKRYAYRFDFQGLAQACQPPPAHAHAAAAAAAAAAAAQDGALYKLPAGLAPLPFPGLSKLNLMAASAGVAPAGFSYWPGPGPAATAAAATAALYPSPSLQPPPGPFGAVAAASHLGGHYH
The settings on record: protein: recombinant; tags: N-terminal GST; dsDNA, one strand shown. The procedure, abridged:
as §1

Experiment [14] has as its target ELF4 (Homo sapiens, UniProt Q99607 1-663). The conditions noted are these: protein: recombinant; tags: N-terminal GST; dsDNA, one strand shown. The method, boiled down:
as §1

The target of experiment [15] is T10, ETS2 (Homo sapiens, UniProt P15036 1-469).
T10 sequence: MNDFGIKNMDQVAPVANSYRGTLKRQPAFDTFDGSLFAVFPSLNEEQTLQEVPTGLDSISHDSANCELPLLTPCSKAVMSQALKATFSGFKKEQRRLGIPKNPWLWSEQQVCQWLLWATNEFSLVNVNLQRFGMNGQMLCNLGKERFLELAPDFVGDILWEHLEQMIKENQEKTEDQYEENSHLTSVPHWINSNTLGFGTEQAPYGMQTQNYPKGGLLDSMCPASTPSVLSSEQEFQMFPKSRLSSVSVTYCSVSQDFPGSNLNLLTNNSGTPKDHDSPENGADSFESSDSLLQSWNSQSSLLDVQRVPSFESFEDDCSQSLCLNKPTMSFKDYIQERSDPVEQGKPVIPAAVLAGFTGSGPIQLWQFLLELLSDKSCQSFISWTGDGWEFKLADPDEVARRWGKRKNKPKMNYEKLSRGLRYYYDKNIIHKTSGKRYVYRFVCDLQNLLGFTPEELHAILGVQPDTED
The settings on record: protein: recombinant; tags: N-terminal GST; dsDNA, one strand shown. The procedure, abridged: as §1

Experiment [16] addresses ETV6 (Homo sapiens, UniProt P41212 1-452). The conditions noted are these: protein: recombinant; tags: N-terminal GST; dsDNA, one strand shown. The method, boiled down:
as §1

Sequence of HSF1 (Q00613 whole entry): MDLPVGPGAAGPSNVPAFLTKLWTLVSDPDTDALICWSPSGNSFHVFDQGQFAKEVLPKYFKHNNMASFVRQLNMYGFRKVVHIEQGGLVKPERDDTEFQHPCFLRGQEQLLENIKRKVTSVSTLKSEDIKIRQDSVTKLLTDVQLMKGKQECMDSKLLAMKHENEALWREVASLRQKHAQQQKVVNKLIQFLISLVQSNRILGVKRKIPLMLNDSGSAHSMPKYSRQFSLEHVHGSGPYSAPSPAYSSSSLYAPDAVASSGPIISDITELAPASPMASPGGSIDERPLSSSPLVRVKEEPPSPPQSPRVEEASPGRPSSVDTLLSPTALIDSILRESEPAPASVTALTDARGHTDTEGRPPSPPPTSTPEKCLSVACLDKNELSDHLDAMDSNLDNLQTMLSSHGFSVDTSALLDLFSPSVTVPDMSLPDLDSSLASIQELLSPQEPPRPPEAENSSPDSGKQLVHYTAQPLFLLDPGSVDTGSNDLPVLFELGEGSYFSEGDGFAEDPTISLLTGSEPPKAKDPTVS
Sequence of ETV6 (P41212 whole entry): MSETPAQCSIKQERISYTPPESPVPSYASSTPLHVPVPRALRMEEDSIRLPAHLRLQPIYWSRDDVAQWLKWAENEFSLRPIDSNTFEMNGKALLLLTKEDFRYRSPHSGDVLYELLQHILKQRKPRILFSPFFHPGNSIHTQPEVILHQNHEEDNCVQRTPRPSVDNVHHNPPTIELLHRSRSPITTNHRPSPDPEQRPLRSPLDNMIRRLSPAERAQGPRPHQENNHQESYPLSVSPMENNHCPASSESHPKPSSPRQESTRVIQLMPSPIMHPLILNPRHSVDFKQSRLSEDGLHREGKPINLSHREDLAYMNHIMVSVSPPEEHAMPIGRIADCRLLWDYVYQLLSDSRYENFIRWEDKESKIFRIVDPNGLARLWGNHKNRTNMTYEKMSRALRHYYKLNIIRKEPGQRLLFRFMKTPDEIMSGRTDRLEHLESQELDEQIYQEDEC
Sequence of CRX (O43186 whole entry): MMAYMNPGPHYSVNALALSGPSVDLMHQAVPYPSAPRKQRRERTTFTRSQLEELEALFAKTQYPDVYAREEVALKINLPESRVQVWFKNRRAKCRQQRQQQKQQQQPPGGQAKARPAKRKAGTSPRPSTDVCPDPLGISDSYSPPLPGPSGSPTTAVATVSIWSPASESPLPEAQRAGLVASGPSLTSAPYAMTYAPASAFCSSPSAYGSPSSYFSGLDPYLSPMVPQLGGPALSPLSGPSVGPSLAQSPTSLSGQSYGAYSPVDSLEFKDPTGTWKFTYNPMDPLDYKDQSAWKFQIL
Sequence of ELF4 (Q99607 whole entry): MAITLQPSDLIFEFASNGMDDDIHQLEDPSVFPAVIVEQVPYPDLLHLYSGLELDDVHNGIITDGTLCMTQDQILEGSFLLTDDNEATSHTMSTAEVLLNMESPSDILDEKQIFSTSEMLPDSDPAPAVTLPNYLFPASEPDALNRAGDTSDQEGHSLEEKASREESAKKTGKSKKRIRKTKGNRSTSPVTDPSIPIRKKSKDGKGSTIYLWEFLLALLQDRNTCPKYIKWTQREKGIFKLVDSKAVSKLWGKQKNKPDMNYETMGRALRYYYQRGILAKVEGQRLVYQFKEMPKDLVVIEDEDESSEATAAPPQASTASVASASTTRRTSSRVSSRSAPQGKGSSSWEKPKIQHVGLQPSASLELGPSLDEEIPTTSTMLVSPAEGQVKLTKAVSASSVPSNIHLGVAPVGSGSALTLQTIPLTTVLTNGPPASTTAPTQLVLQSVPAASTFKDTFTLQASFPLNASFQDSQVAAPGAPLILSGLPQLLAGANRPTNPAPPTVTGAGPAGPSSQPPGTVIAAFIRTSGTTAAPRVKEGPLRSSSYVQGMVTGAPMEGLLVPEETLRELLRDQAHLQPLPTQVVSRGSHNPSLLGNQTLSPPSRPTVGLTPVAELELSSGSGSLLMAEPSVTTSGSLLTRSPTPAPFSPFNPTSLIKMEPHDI

In the case of GATCAT, the binding signal in [1] is 1.01 fold enrichment (6-mer frequency, TF over GST control); in experiment [2], 1.1 fold enrichment (6-mer frequency, TF over GST control); in experiment [3], 1.3 fold enrichment (6-mer frequency, TF over GST control); in experiment [4], 1.07 fold enrichment (6-mer frequency, TF over GST control); in experiment [5], 1.05 fold enrichment (6-mer frequency, TF over GST control); in [6] it was 1.48 fold enrichment (6-mer frequency, TF over GST control). Further, the binding signal is 1.09 fold enrichment (6-mer frequency, TF over GST control) in experiment [7]; 1 fold enrichment (6-mer frequency, TF over GST control) in [8]; 1.04 fold enrichment (6-mer frequency, TF over GST control) in experiment [9].
Turning to CGAATG, the binding signal in experiment [10] was 1.12 fold enrichment (6-mer frequency, TF over GST control); in [1], 1.05 fold enrichment (6-mer frequency, TF over GST control); in [11] it was 1.05 fold enrichment (6-mer frequency, TF over GST control); in experiment [12] it was 1.03 fold enrichment (6-mer frequency, TF over GST control); in experiment [2] it was 1.01 fold enrichment (6-mer frequency, TF over GST control); in [13] it was 1.01 fold enrichment (6-mer frequency, TF over GST control). Further, the binding signal in experiment [3] was 1.5 fold enrichment (6-mer frequency, TF over GST control); in experiment [14], 1.13 fold enrichment (6-mer frequency, TF over GST control); in experiment [4], 1.07 fold enrichment (6-mer frequency, TF over GST control); in [5], 1.12 fold enrichment (6-mer frequency, TF over GST control); in [7] it was 1.02 fold enrichment (6-mer frequency, TF over GST control); in experiment [15], 1.14 fold enrichment (6-mer frequency, TF over GST control). Besides, the binding signal in experiment [9] was 1.08 fold enrichment (6-mer frequency, TF over GST control); in [16], 1.11 fold enrichment (6-mer frequency, TF over GST control).

The record behind these values is PMC7862700, “An all-to-all approach to the identification of sequence-specific readers for epigenetic DNA modifications on cytosine”.
